HT1080 IDH1KD tx: qHTS for induction of synthetic lethality in tumor cells producing 2HG: qHTS for the HT-1080-IDH1KD cell line; AID 686971, 2013; HT-1080 IDH1 knockdown viability, ATP luminescence, 48 h; 2% of 360,000 active; Potency, µM (titrated, usually from 46.1 µM), inactives show at the top dose activity, negative = toxicity, usual class: cytotoxic;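 further: potency means the concentration at half of the fitted maximal effect; 0% = DMSO wells and -100% = cell-free medium wells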
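Viability of IDH1-knockdown HT-1080 fibrosarcoma cells was assessed by CellTiter-Glo after 48 h at 37 °C with titrated compound; concentration-effect curves were classified by fit quality and response size.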
DT40 TDP1 CPT: qHTS for Inhibitors of human tyrosyl-DNA phosphodiesterase 1 (TDP1): qHTS in cells in presence of CPT; chicken DT40 Tdp1-/-;hTDP1 cells + 20 nM CPT, ATP luminescence, 48 h; Potency, µM (doses to about 46.2 µM), for the others: at the top dose activity change, negative = growth inhibition, actives largely listed as inhibitors; 12% of 420,000 active; AID 686979, 2013; further: potency means the concentration at half of the fitted maximal effect; nearly all actives have a fitted effect of over 55% in size
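Chicken DT40 Tdp1-/- cells complemented with human TDP1, 400 cells/well, exposed to compounds plus 20 nM camptothecin for at least 48 h at 37 C; viability read as ATP content by CellTiter-Glo luminescence.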
TDP1 cell noCPT: qHTS for Inhibitors of human tyrosyl-DNA phosphodiesterase 1 (TDP1): qHTS in cells in absence of CPT; DT40 Tdp1-/- hTDP1 cells, no CPT, ATP luminescence, 48 h; Potency, µM (top dose mostly 46.2 µM), without a hit: at the top dose activity change, negative = growth inhibition, most hits filed as inhibitors; 15% of 420,000 active; further: potency means the concentration at half of the fitted maximal effect; nearly all actives have a fitted effect of over 55% in size
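Cells were dispensed at 400 per well, compounds added by pin tool, plates incubated ≥48 hr at 37 °C, then CellTiter-Glo added for 30 min at room temperature before luminescence reading. Line: DT40 Tdp1-/- complemented with hTDP1; camptothecin omitted.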
HT1080NT lethal: qHTS for induction of synthetic lethality in tumor cells producing 2HG: qHTS for the HT-1080-NT fibrosarcoma cell line; AID 686970, 2013; 1.6% of 360,000 active; Potency, µM (doses to about 46.1 µM), without a hit: at the highest dose activity, negative = less viability, usual class: cytotoxic; HT-1080-NT fibrosarcoma viability, CellTiter-Glo ATP luminescence, 48 h;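 further: NT is the 2HG producing partner of a matched IDH1 knockdown line; potency means the concentration at half of the fitted maximal effect; 0% = DMSO-treated cells and -100% = media-only wells without cells; nearly all actives have a fitted effect of over 55% in size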
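Read-out is CellTiter-Glo luminescence after 10 minutes at room temperature, following 48 hours' compound treatment of HT-1080-NT cells (750 cells/well, RPMI, 5% FBS, 37 degrees C).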
IL1B secr inh: qHTS for Inhibitors of Inflammasome Signaling: IL-1-beta AlphaLISA Primary Screen | THP-1 LPS/ATP IL-1B secretion, AlphaLISA, 16 h; stronger effect = lower value | activity change, % at 57.5 µM | 4.7% of 360,000 active | AID 743279, 2014; in the data active means activity change below about -50%; inconclusive means mostly about -30% to -49%
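Secreted IL-1B measured by AlphaLISA bead assay after 16 h compound exposure of THP-1 cells; compounds (final up to 57.5 uM) added 1 h before LPS (250 ng/mL) and ATP (1.25 mM) stimulation; lower signal means less secretion.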
* marks the source's active call; other numbers are inactive results; u = inconclusive; x = no result shown; [ ] = remark or other dose. This is a sample that favours compounds with a hit; in the whole collection about 19% have one here. Unless noted, the call rests on the fitted dose curve; in most records, active means well fitted curve in the direction sought with a large enough effect; inconclusive means small, poorly fitted or top-dose-only effect, or another doubt; inactive means no such curve, though single readings can be large; an effect the other way counts as inactive or inconclusive. Unless noted, on the % scale 0 is the no-effect control and ±100 the full control effect.

SMILES	HT1080 IDH1KD tx	DT40 TDP1 CPT	TDP1 cell noCPT	HT1080NT lethal	IL1B secr inh
Cc1ccc(C)c(C(=O)COC(=O)C2CCN(c3ccc(C(F)(F)F)cn3)CC2)c1	-3%	-5%	u	-4%	7
COc1ccccc1CNC(=O)Cc1csc(NC(=O)Nc2ccccc2OC)n1	2%	16µM*	23µM*	7%	2
COc1ccc(N(C(=O)c2ccc(Br)o2)C2C=CS(=O)(=O)C2)cc1 (stereo unspecified)	-2%	13µM*	13µM*	5%	4
Cn1nnnc1SCCCNCc1ccccc1OCc1ccccc1Cl	x	5.2µM*	4.6µM*	x	x
COC(=O)c1cccnc1-n1c(=O)c2cccnc2n(CC(=O)Nc2cccc(C(F)(F)F)c2)c1=O	x	-27%	-25%	x	x
CCCc1cc(NCCCN2CCOCC2)n2c(nc3ccccc32)c1C#N	6%	16µM*	21µM*	5%	u
O=C(/C=N/NC(=O)c1ccccc1Br)c1ccccc1	-8%	u	u	-3%	-6
CC[N+]1=C(C)C(C)(C)c2cc(C)ccc21	5.2µM*	8.2µM*	1.6µM*	u	0
COc1ccc(S(=O)(=O)N2CCOCC2)cc1NC(=O)/C=C/c1ccc(F)cc1	3%	7%	-6%	9%	-29
O=C(Nc1ccc2nc(SCC(=O)N3CCCC3)sc2c1)c1ccc(Br)cc1	x	-30%	u	x	x
CCCCNC(=O)CSc1cc(=O)n(C)c2ccccc12	18%	-21%	-29%	28%	-5
O=C(NC12CC3CC(CC(C3)C1)C2)c1ccc([N+](=O)[O-])o1	u	23µM*	23µM*	u	-63*
CCOc1nc(NC2CCCC2)nc(N2CCC(C)CC2)n1	-13%	u	u	-17%	21
CCc1ccc(NS(=O)(=O)c2c(C)noc2C)cc1	-3%	-11%	-20%	0%	9
CCN(CC)c1ccc(NC(=O)CCCN2C(=O)C(c3ccccc3)Oc3cccnc32)c(C)c1 (stereo unspecified)	x	18µM*	10µM*	x	x
CCc1nc2c(OCc3ccccc3C(=O)OC)cccn2c1N(C)C(=O)c1cccs1	-25%	u	29µM*	-26%	4
Cc1c(NC(=O)/C=C/c2cn(-c3ccccc3)nc2-c2ccc(F)cc2)c(=O)n(-c2ccccc2)n1C	0%	15µM*	u	-6%	-7
O=C(c1ccc(Cl)cc1)N1CCC(C(=O)N2CCCc3ccccc32)CC1	3%	-25%	-25%	5%	-8
Cc1ccnc(NC(=O)CCC(=O)c2cc(C)sc2C)c1	8%	-19%	-8%	8%	15
CC(O)(c1cccnc1)c1nc(-c2ccc3c(c2)OCO3)cs1 (stereo unspecified)	-19%	16µM*	u	4%	22
CCN(CC)c1nc(-c2ccccc2)nc2ccccc12	-28%	15µM*	u	-8%	u
C#CC(C)OC(=O)C(C)NC(=O)c1ccccc1 (stereo unspecified)	9%	-16%	-11%	13%	-4
Nc1ncc(Br)cc1S(=O)(=O)NCCC(=O)NCc1ccc(F)cc1	6%	-15%	15%	0%	14
COc1ccc(NC(=O)N2CCCc3cc(C)ccc32)c(OC)c1	-10%	u	-23%	17%	u
O=[N+]([O-])C(=C1Nc2ccccc2N1)/C(Cl)=C(/Cl)Br	-12%	u	u	-7%	-19
SMILES	HT1080 IDH1KD tx	DT40 TDP1 CPT	TDP1 cell noCPT	HT1080NT lethal	IL1B secr inh
Cc1ccc(S(=O)(=O)NCCc2csc(-c3cccc(F)c3)n2)cc1	x	21µM*	15µM*	x	x
COc1ccc(-c2nc(-c3ccc(O)cc3O)cs2)cc1OC	u	u	u	u	-67*
Cc1cccc(OCC(=O)Nc2cc(S(=O)(=O)N3CCOCC3)ccc2N2CCCC2)c1C	-1%	u	16µM*	-3%	-81*
COCCN1Cc2cccc(C(=O)Nc3ccc(C(=O)OC)cc3)c2C1=O	x	-5%	4%	x	x
CN(C)CCNC(=O)c1cccc(-c2cnc3c(NC=O)cc(-c4cccs4)cn23)c1	u	u	u	u	-10
CCCn1c(=O)sc2cc(NC(=O)c3ccccc3Cl)ccc21	x	21µM*	u	x	x
O=C(COC(=O)c1cc[n+]([O-])cc1)Nc1cccc(F)c1	3%	4%	-3%	-3%	-4
COC(=O)c1ccc(CN2CCOc3ccc(C(O)c4cccnc4)cc3C2)cc1 (stereo unspecified)	x	3%[9.04 µM]	-17%	x	x
CC1(OC(=O)C2CCCC2)C(=O)C=C2C=C(c3ccsc3)N(Cc3ccccc3)C=C2C1=O (stereo unspecified)	-7%	u	18µM*	-2%	25
Cc1c(C(O)CN2CCN(Cc3ccc4c(c3)OCO4)CC2)c2ccccc2n1C (stereo unspecified)	11µM*	u	-30%	u	-10
Cc1ccc(CC(=O)N2CCN(C(=O)C3CCCO3)CC2)cc1 (stereo unspecified)	17%	-2%	24%	20%	20
Cc1c(Cl)cccc1N=C1NC(=O)CS1	-1%	-9%	-9%	2%	-4
c1ccc(CCc2nn3c(Cn4cnc5ccccc54)nnc3s2)cc1	u	18µM*	18µM*	-21%	2
Cc1ccc(S(=O)(=O)N2CCCOC2CNC(=O)C(=O)NCCc2c[nH]c3ccccc23)cc1 (stereo unspecified)	-16%	15µM*	18µM*	-14%	-60*
COc1cccc(Cn2c(C(C)n3c(C)nc4ccccc43)nc3ccccc32)c1 (stereo unspecified)	u	u	12µM*	u	21
CC1(C)OC(=O)C2=C(C[C@@H](CCc3ccccc3)O[C@@H]2c2ccc(F)cc2)O1	-6%	u	16µM*	-6%	23
CC1=C(C(=O)OC2CCCCCC2)C(c2c(F)cccc2Cl)CC(=O)N1 (stereo unspecified)	x	u	16µM*	x	x
Cc1cc(Br)ccc1NC(=O)COC(=O)c1ccccc1OCC(=O)N(C)C	x	7%	-11%	x	x
